# Data: the supplement of paper PMC6555819
# Experiments:
# Assay in all cases: PBM binding z-score (relative to random genomic background probes); higher = stronger binding; sequences stand for … in GC…GCGATTGACAGCGTAGAATGAAGG
# [1] = tested on: FXR:RXRa (NR concentration 270 nM, RXRa partner concentration 90 nM)
# Method in brief: (§1)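 Scanned fluorescence from custom Agilent 4×180K protein-binding microarrays was regression-normalized. Binding z-scores use random background probes as reference. Ligand-free nuclear receptor dimers were incubated on the arrays for 1 h and detected with antibodies against each partner (one per run).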
# [2] = tested on: LXRa:RXRa (NR concentration 270 nM, RXRa partner concentration 90 nM)
# Method in brief: as §1
# [3] = tested on: LXRa homodimer (NR concentration 270 nM)
# Method in brief: as §1
# [4] = tested on: LXRb:RXRa (NR concentration 270 nM, RXRa partner concentration 90 nM)
# Method in brief: as §1
# [5] = tested on: LXRb homodimer (NR concentration 270 nM)
# Method in brief: as §1
# [6] = tested on: PPARa:RXRa (NR concentration 270 nM, RXRa partner concentration 90 nM)
# Method in brief: as §1
# [7] = tested on: PPARg:RXRa (NR concentration 180 nM, RXRa partner concentration 90 nM)
# Method in brief: as §1
# [8] = tested on: PPARg:RXRa 270nM:90nM, anti-RXR (NR concentration 270 nM, RXRa partner concentration 90 nM)
# Method in brief: as §1
# [9] = tested on: PPARg:RXRa 30nM:10nM, anti-RXR (NR concentration 30 nM, RXRa partner concentration 10 nM)
# Method in brief: as §1
# [10] = tested on: PPARg:RXRa 90nM:30nM, anti-RXR (NR concentration 90 nM, RXRa partner concentration 30 nM)
# Method in brief: as §1
# [11] = tested on: PPARg:RXRa DBDmut IVT, anti-RXR (DBD mutation: RXRa K156A/R161A, NR concentration 270 nM, RXRa partner concentration 90 nM)
# Method in brief: as §1
# [12] = tested on: PPARg:RXRa IVT, anti-PPARg (NR concentration 270 nM, RXRa partner concentration 90 nM)
# Method in brief: as §1
# [13] = tested on: PPARg DBDmut:RXRa IVT, anti-PPARg (DBD mutation: PPARg1 K132A/R137A, NR concentration 270 nM, RXRa partner concentration 90 nM)
# Method in brief: as §1
# [14] = tested on: PPARg DBDmut IVT, anti-PPARg (DBD mutation: PPARg1 K132A/R137A, NR concentration 270 nM)
# Method in brief: as §1
# [15] = tested on: PPARg homodimer (NR concentration 180 nM)
# Method in brief: as §1
# [16] = tested on: PXR:RXRa (NR concentration 270 nM, RXRa partner concentration 90 nM)
# Method in brief: as §1
# [17] = tested on: PXR homodimer (NR concentration 270 nM)
# Method in brief: as §1
# [18] = tested on: RARa:RXR (NR concentration 270 nM, RXRa partner concentration 90 nM)
# Method in brief: as §1
# [19] = tested on: RARa homodimer (NR concentration 270 nM)
# Method in brief: as §1
# [20] = tested on: RARb:RXRa (NR concentration 270 nM, RXRa partner concentration 90 nM)
# Method in brief: as §1
Sequence,PBM binding z-score [1],PBM binding z-score [2],PBM binding z-score [3],PBM binding z-score [4],PBM binding z-score [5],PBM binding z-score [6],PBM binding z-score [7],PBM binding z-score [8],PBM binding z-score [9],PBM binding z-score [10],PBM binding z-score [11],PBM binding z-score [12],PBM binding z-score [13],PBM binding z-score [14],PBM binding z-score [15],PBM binding z-score [16],PBM binding z-score [17],PBM binding z-score [18],PBM binding z-score [19],PBM binding z-score [20]
CGTCCTAGGTCAAAGGTCAGTGAAGAGATGACGG,7.08,5.88,2.24,5.52,0.881,6.8,11,9.26,9.03,10.2,4.39,5.93,0.538,0.49,3.9,6.08,0.262,7.96,1.07,5.64
ATTTGTAGGTTAGCTGGGGTCATTCAGACTAGGC,4.72,6,4.63,5.23,2.54,5.2,4.29,4.6,2.42,3.79,5.34,5.05,2.63,3.11,4.33,6.6,4.49,5.99,2.49,3.52
TCTAGCAGGCCAGAGGGTCATTCAAGAGGTACGG,1.45,1.27,-0.353,1.51,-1.01,2.71,1.54,3.08,2.26,2.98,0.912,0.374,-1.21,-1.66,0.751,2.2,-0.364,2.79,-0.545,2.17
CGAAGTAGGTCAAGGACAGTGAATCTCCGCACGC,3.88,2.75,0.0941,1.82,-0.179,5.28,8.14,6.95,4.62,6.44,8.4,8.73,5.06,1.85,2.14,1.39,-0.253,2.46,0.686,3.95
CCTGCTAGGTCAACGGTCAGCTAAAGCAGCTCGC,4.13,3.09,0.58,2.17,0.4,4,6.12,6.08,3.98,6.08,4.82,4.76,0.645,-0.543,2.2,1.8,-0.372,2.89,0.262,4.45
TCTTCTAGATCAGCAGGTTAAGAAAGCTGGCCAA,0.108,0.0628,-0.37,0.225,0.0387,0.759,-0.499,1.53,2.84,2.08,1.75,0.956,-0.541,-0.141,-0.0964,0.0261,-0.795,0.252,-0.167,0.235
ATCTCTAGGTAACAAGTTCAGTGTAAGAGAGGAC,0.924,0.672,0.835,0.727,1.14,1.52,1.37,2.11,0.896,1.48,3.42,2.96,0.813,1.82,1.08,1.61,2.33,1.09,1.11,1.78
TCATATAGGTAAATGTGAAAGTCGAACGATATGA,0.203,0.245,-0.116,0.343,-0.015,0.983,1.44,2.01,3.79,2.88,3.33,2.26,1.69,1.36,0.31,0.168,-0.0723,0.602,0.286,0.153
GCTGGGAGGACAAGGTCAGAGCTTTGTCCGTAGA,1.59,1.84,-0.27,1.45,-0.657,2.47,0.399,1.28,-0.497,0.699,0.282,0.836,-1.6,-1.38,1.02,1.89,-0.0131,2.62,-0.22,3.41
CGTCCAAGGTCAAGGACAGTGAAAGAGACTCGAA,6.84,4.98,0.198,3.81,0.401,5.57,5.12,5.16,1.84,3.73,3.23,3.38,1.03,-0.206,2.55,3.63,0.575,4.25,1.12,5.22
ATCGCTAGGTAACAAGTTCAGTGAAAGAGAGGAC,-0.045,0.0443,-0.0365,-0.0294,-0.328,0.506,0.393,0.468,-0.139,0.219,-0.0634,0.674,0.226,0.479,0.192,1.13,1.05,0.46,-0.284,1.38
CCTTACGGGTCAAGGTTATAGCGCGGGTGGTACG,5.55,3.66,0.129,2.75,0.134,5.04,4.54,4.41,1.73,3.35,2.04,3.57,-0.278,0.175,1.9,3.27,-0.0779,3.94,0.367,4.29
AGACTGAGGTTAAGATCAGGGAAACAGAATACAT,2.11,1.75,-0.133,1.6,-0.417,2.92,1.21,1.18,0.748,0.879,0.0393,0.554,-0.0816,-0.0692,0.531,0.903,0.258,1.84,-0.0293,1.7
AGAACGACGGCACGCTGAGTTGATAGCAGAGTAG,-0.194,-0.427,-0.906,-0.149,-1.06,-0.667,0.557,-0.503,-0.345,-0.753,-0.407,-0.737,-0.755,-1.05,-0.628,-0.462,0.0818,-0.447,-0.252,-0.524
TCGAGTAGGTTAGGGGCATACAGAATGGCGTCGA,0.679,0.555,-0.335,0.825,-0.198,1.39,1.04,1.65,1.4,1.6,1.98,1.38,0.000515,-1.13,0.459,0.501,0.171,0.678,-0.124,1.06
TCTGCTAGGTCAACGATGATCAGCTAATCTGCTA,3.12,1.96,-0.355,1.52,-0.366,3.32,2.74,2.86,2.03,2.38,4.26,4.06,0.35,0.888,0.451,0.896,-0.713,1.77,-0.998,3.99
AGTCAAAGTTCATGACGAGGTAACGTAAAGCACG,6.67,6.13,2.96,3.45,0.691,5.01,6.45,6.59,3.58,5.63,0.137,3.44,1.06,1.37,3.26,4.93,1.98,4.61,0.824,4.84
CTACCAAGGTGAACAAGGTCTTTGATTACTATTC,0.811,0.534,-0.122,1.18,-0.113,1.71,0.626,0.721,0.0464,0.438,2.51,2.75,0.785,0.293,0.597,0.752,0.0854,0.973,0.482,1.72
ACTCAAAGTTCAGGACGAGGTAACGTAAAGCACG,4.15,4.07,1.77,2.18,0.639,3.27,1.61,1.86,0.747,1.23,0.133,0.996,0.541,0.409,2.29,3.09,1.46,2.81,0.77,4.52
CCTATTAGTTAACCATAAGGGCAACCGAAGCTCG,0.323,0.341,0.429,0.249,0.486,0.386,0.374,0.215,0.166,0.0193,0.296,0.65,0.701,0.763,1.71,0.409,0.723,0.812,1.42,1.41
CTCGAAAGGTCGGTTGAAGTGAGTATACGGATAA,1.48,1.58,-0.00237,1.54,0.166,2.45,0.257,1.02,0.428,0.796,-0.0991,0.86,0.362,0.582,0.716,1.17,0.13,1.38,0.453,3
CCGACTTGGGCAGAAAGGTTACCATACCATCCGG,0.0234,0.228,-0.275,0.646,-1.09,1.44,1.06,1.64,0.23,0.892,-0.147,-0.369,-0.764,-1.15,0.811,0.592,-0.331,1.16,-0.0756,1.12
CCTCGGAGGGCAACAGGAGGTCAGAGCTGCCAGA,2.19,3.83,1.29,2.23,-0.758,3.02,0.969,1.32,-0.587,0.405,0.555,1.54,-1.74,-1.13,1.67,3.35,-0.207,3.63,0.286,3.71
TCTATTAGTTGATTAGGGCATCCGAAACAGCGGA,0.685,0.731,0.192,0.397,0.553,0.769,0.185,1.91,3.47,2.78,2.14,1.16,0.865,0.919,1.28,0.607,0.652,0.754,1.52,0.788
GCTTACGGATCAAAGGTTATAGCATGAATAGAAT,1.93,2.43,0.189,2.49,-0.332,4.12,5.77,6.43,4.61,7.07,-0.119,1.82,0.708,0.266,0.616,2.38,-0.00589,3.61,0.0862,1.42
CAGACTAGGTCACAGAGGTCAAAGTCCGTGCGTA,6.87,6.52,6.79,6.23,1.62,6.22,8.66,7.43,5.05,7.36,7.57,8,2.36,0.704,4.93,6.65,11.5,7.28,2.93,5.07
ATATGTAGGTTACATCCGGGTCGTTCAGGCTATG,1.06,2.86,0.557,1.67,0.653,3.5,5.18,4.47,1.66,3.49,7.59,7.22,2.21,1.61,1.23,1.64,0.721,1.35,0.787,1.49
TCTAGCAGGCCACAGGGTCACTCAAGAGGTACGG,1.75,1.69,-0.338,1.82,-1.09,3.23,2.19,3.02,2.18,2.65,1.57,2.41,0.0342,-1.16,1.75,2.71,-0.163,3.42,-0.568,2.63
GGAACGAGGGCAAAATTGATAGCATCTGTCGACG,0.343,0.168,-0.325,0.129,-0.58,1.03,1.22,1.52,0.191,0.732,3.25,2.12,0.369,-0.0358,0.19,0.226,-0.165,0.355,-0.196,1.57
